Experimental findings from PMC9928087, “Plasmids manipulate bacterial behaviour through translational regulatory crosstalk” are described below.

Where a chain is given by its changes, count along the chain named.

Assay [1] deals with T1, RsmQ (Pseudomonas fluorescens SBW25 plasmid …, UniProt UPI00015066B5 1-62).
T1 sequence: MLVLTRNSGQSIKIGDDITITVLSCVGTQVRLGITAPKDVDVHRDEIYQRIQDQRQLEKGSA
Put plainly: SPR (ReDCaT); 100 nM protein; HBS-EP+ (10 mM HEPES, 150 mM NaCl, 3 mM EDTA, 0.05% v/v Tween 20, pH 7.4), 20 C, Biacore 8K, ReDCaT SA chip; high values mean tight binding. To be noted: protein: recombinant, tags: C-terminal TEV site + 6xHis, chain copies: 2.

Another assay concerns the target T2, RsmE (Pseudomonas fluorescens SBW25, UniProt A0ACA7PAD1 1-74).
T2 sequence: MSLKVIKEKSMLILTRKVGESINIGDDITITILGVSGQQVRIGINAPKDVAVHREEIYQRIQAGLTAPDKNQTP
The assay is described as above. To be noted: protein: recombinant; tags: His tag (pET28a NdeI/XhoI); chain copies: 2; structured_DNA.

Assay [2] addresses T1, RsmQ. Put plainly: SPR (ReDCaT); 100 nM protein, run beside RsmE; HBS-EP+ (10 mM HEPES, 150 mM NaCl, 3 mM EDTA, 0.05% v/v Tween 20, pH 7.4), 20 C, Biacore 8K, ReDCaT SA chip; high values mean tight binding. To be noted: protein: recombinant; tags: C-terminal TEV site + 6xHis; chain copies: 2; structured_DNA.
For assay [3], the target named is T1, RsmQ. Put plainly: SPR (ReDCaT); HBS-EP+ (10 mM HEPES, 150 mM NaCl, 3 mM EDTA, 0.05% v/v Tween 20, pH 7.4), 20 C, Biacore 8K, ReDCaT SA chip; high values mean tight binding. To be noted: protein: recombinant, tags: C-terminal TEV site + 6xHis, chain copies: 2.
The target of another assay is T3, RsmQ H43A (Pseudomonas fluorescens SBW25 plasmid …, UniProt UPI00015066B5 1-62, H43A).
T3 sequence: T1 sequence with H43A
Put plainly: SPR (ReDCaT); 100 nM protein; HBS-EP+ (10 mM HEPES, 150 mM NaCl, 3 mM EDTA, 0.05% v/v Tween 20, pH 7.4), 20 C, Biacore 8K, ReDCaT SA chip; high values mean tight binding. To be noted: protein: recombinant; tags: C-terminal TEV site + 6xHis; chain copies: 2; structured_DNA.

In another assay the target is T4, RsmQ R44A (Pseudomonas fluorescens SBW25 plasmid …, UniProt UPI00015066B5 1-62, R44A).
T4 sequence: T1 sequence with R44A
The description is as above. To be noted: protein: recombinant; tags: C-terminal TEV site + 6xHis; chain copies: 2; structured_DNA.

As for CCGCGCATGGAAGCGCAAAC, the binding signal in the assay with RsmQ [1] (structured_DNA) came to 113.5 ± 0.537 %Rmax; with RsmE it was 30.1 ± 0.204 %Rmax; with RsmQ [2], 107 ± 6.88 %Rmax. Consider CAGGAACGGACAGAGC, for which the binding signal with RsmQ [1] (ssDNA) came to 6.27 ± 1.5 %Rmax. For the sequence CCGCGCAGGGAAGCGCAAAC, the binding signal was 106.2 ± 0.739 %Rmax with RsmQ [1] (structured_DNA), 47.5 ± 0.0552 %Rmax with RsmE and 90.1 ± 4.07 %Rmax with RsmQ [2]. As for CCATCAAGGAACGATGGTTCGAAGG, the binding signal with RsmQ [3] (ssDNA) was 11.7 ± 0.382 %Rmax. CCGCGCAGGAAGCGCAAAC: the binding signal in the assay with RsmQ [1] (structured_DNA) came out at 94.4 ± 1.28 %Rmax; in the assay with RsmQ H43A it was 43.9 ± 0.798 %Rmax; with RsmQ R44A it was 22.1 ± 0.676 %Rmax; with RsmQ [2] it was 98.6 ± 6.21 %Rmax. For CCGCGCACTGAAGCGCAAAC, the binding signal in the assay with RsmQ [1] (structured_DNA) is 1.69 ± 0.298 %Rmax. With AATGTCGCAGGATGCGATTCATCAG, the binding signal in the assay with RsmQ [3] (ssDNA) stood at 62.7 ± 2.27 %Rmax.

Turning to TTCATCAGGATGATGAAAAGGAATAC, the binding signal with RsmQ [3] (ssDNA) came out at 80.5 ± 1.97 %Rmax. With GCCCTGTGTCCACGGATTGGCACAA, the binding signal with RsmQ [3] (structured_DNA) is 82.5 ± 1.12 %Rmax. With CTGCCAGGATGGCGGAGTGAAATGG, the binding signal with RsmQ [3] (ssDNA) was found to be 16.2 ± 1.37 %Rmax. In the case of CCGCGCCGGAAGCGCAGGAAC, the values for the binding signal with RsmQ [1] (structured_DNA), with RsmQ H43A and with RsmQ R44A were 28.8 ± 0.617 %Rmax, 12.8 ± 0.157 %Rmax and 3.8 ± 0.253 %Rmax, respectively.

GGAATACAGGGACTAGGGAAAAAAT: the binding signal in the assay with RsmQ [3] (ssDNA) turned out to be 3.83 ± 1.08 %Rmax. Turning to CCGCGCACGGAAGCGCAAAC, the binding signal is 68.3 ± 0.752 %Rmax with RsmQ [1] (structured_DNA); 50.72 ± 0.382 %Rmax in the assay with RsmQ H43A; 41.38 ± 0.372 %Rmax in the assay with RsmQ R44A; -4.31 ± 0.212 %Rmax with RsmE; 49.1 ± 0.724 %Rmax with RsmQ [2]. With CCGCGCACGGAAGCGCAACGGAAC, the binding signal worked out at 70 ± 0.746 %Rmax with RsmQ [1] (structured_DNA), 51.14 ± 0.26 %Rmax in the assay with RsmQ H43A and 38.8 ± 0.461 %Rmax with RsmQ R44A. CCGCGCCCGGAAGCGCAAAC: the binding signal with RsmQ [1] (structured_DNA) worked out at 7.21 ± 0.838 %Rmax. As to CAAGGAGACAGAGCAACAGGA, in the assay with RsmQ [1] (ssDNA), the binding signal is 3.14 ± 0.795 %Rmax. For the sequence CCGCGCACGAAGCGCAAAC, in the assay with RsmQ [1] (structured_DNA), the binding signal came out at 24.9 ± 0.641 %Rmax. Take CAGGACAGGACAGAGC: the binding signal with RsmQ [1] (ssDNA) was found to be 4.87 ± 0.902 %Rmax.

Regarding ATGGACGTCGCGCAGGAAGCGCAAA, the binding signal with RsmQ [3] (structured_DNA) was 83.5 ± 1.31 %Rmax. For the sequence GCAACAACACGGACACGTAGGATT, in the assay with RsmQ [3] (ssDNA), the binding signal is 3.78 ± 1.57 %Rmax. For CAGGAAAGGACAGAGCACGGA, in the assay with RsmQ [1] (ssDNA), the binding signal came to 10.1 ± 0.715 %Rmax.

Regarding CCGCGCTCGGAAGCGCAAAC, the binding signal with RsmQ [1] (structured_DNA) was found to be 4.59 ± 0.514 %Rmax.
